About 13,000 (27%) of roughly 48,000 compounds showed an effect of 50% or more. The list shows a part of the results.

The record followed here is ChEMBL document CHEMBL3988442, “University of Dundee, Small-Polar-MMV Screening Library” (2021).

This test concerns Wolbachia pipientis. In words: Anti-Wolbachia Cell-Based Screen. Format: functional. On the set-up: scale not given: in the data most compounds retested in dose-response had high values. The note with it: 5 µM.
With `O=C(O)c1ccc2c(CN3CCOCC3)c[nH]c2c1`, the “Percent Effect” value is listed as 6.765%.
In the case of `c1ccc(-c2nc(CCNc3nnc(C4CCC4)o3)no2)cc1`, the “Percent Effect” value amounted to -25.81%.
As for `COC(=O)[C@@H]1CN(C(=O)NC(C)C)CCN1S(=O)(=O)c1ccccc1`, the “Percent Effect” value was -0.3484%.
With `CCN1CC2(CCN(C(=O)N(C)C)CC2)COc2ccccc2S1(=O)=O` the figure was 88.03%; with `Cc1noc(C2CCCN(C(=O)c3cncc(Br)c3)C2)n1` (stereo unspecified), -3.695%; with `Cc1oncc1C(=O)NCC(c1ccccc1Cl)N1CCOCC1` (stereo unspecified), 10.8%.
Regarding `CN(C)CC1(O)CCN(S(=O)(=O)c2ccc(Cl)cc2)C1` (stereo unspecified), the “Percent Effect” value is 106.4%.
The figure for `O=C(CSc1ccc2c(c1)OCCO2)NS(=O)(=O)c1cc(F)ccc1F` is -16.91%; for `N#Cc1ccc(CN2CCC(CN3CCOCC3)C2)cc1` (stereo unspecified) it is 106.9%; for `CC(C)C(=O)NCC(=O)N(C)C1CCCN(CCc2ccccc2)C1` (stereo unspecified) it is -4.152%.
With `Cc1ccc(C)c(CSc2nnc([C@@H](N)C(C)C)o2)c1.Cl` the figure was 118.1%.
The figure for `O=C1NCC(C(=O)Nc2ncc(Cc3ccc(F)cc3)s2)N1` (stereo unspecified) is 110.5%.
As for `Cc1cc(C(=O)N2CC(=O)Nc3cnccc32)c(Cl)cc1F`, the “Percent Effect” value is on record as -6.598%.
On to `CN(CCCc1ccc(C(F)(F)F)cc1)Cc1nccn1C`, for which the “Percent Effect” value was -12.04%.
With `CN(C)CCNC(=O)c1ccc2ccc(N(C)CC3CC3)n2c1`, the “Percent Effect” value was 115.7%.
The figure for `CCC(=O)c1ccc(OCC(=O)NCC2CC(CC)=NO2)cc1` (stereo unspecified) is 0.5795%; for `c1ccc(Cc2noc(CNC3CCc4ncnn4C3)n2)cc1` (stereo unspecified) it is -0.1669%.
On to `O=C(O)C(F)(F)F.O=C(O)C(F)(F)F.O=C(c1ccncc1)N1CCOC2(COCCN(c3cccnc3)C2)C1` (stereo unspecified), for which the “Percent Effect” value is given as -8.352%.
The figure for `O=C(O)C(F)(F)F.c1cncc(N2CCC3(CCCN(c4ccncc4)C3)CC2)c1` is 92.43%; for `c1ccc(NCc2cn3c(n2)CN(Cc2nccs2)CC3)nc1` it is 0.03801%; for `CN(Cc1c(F)cccc1Cl)C(=O)Nc1cnn(CC(N)=O)c1` it is -4.374%.
With `O=C(CN1CCCCC1Cn1cncn1)NCCOc1ccccc1` (stereo unspecified) the figure was 140%.
The figure for `Cc1csc(CCCNC(=O)NC2CC(=O)N(C(C)(C)C)C2)n1` (stereo unspecified) is 79.6%.
As to `CC(C)c1nc(CNc2nccc(CCC(F)(F)F)n2)cs1`, the “Percent Effect” value is on record as -5.11%.
With `O=C(NCc1cc2n(n1)CCCN(Cc1ccc(Cl)s1)C2)C1CCC1` the figure was -18.59%; with `Cc1csc(CN(CC2CCCO2)C(=O)c2occc2C)n1` (stereo unspecified), -7.004%; with `CN(CCc1ncnn1-c1ccccc1Cl)C1CCS(=O)(=O)C1` (stereo unspecified), 107.4%.
With `Cn1cc(CN2CCCC(CCc3ccc(F)cc3F)C2)cn1` (stereo unspecified) the figure was 13.59%.
In the case of `N#Cc1c(C2CCOC2)cc(-c2ccc(N3CCCCC3)cc2)nc1N` (stereo unspecified), the “Percent Effect” value is on record as 2.752%.
The figure for `Cc1nc(NCc2noc(C3CCCO3)n2)c2ccsc2n1` (stereo unspecified) is 190.8%; for `Cc1[nH]ccc1C(=O)N1CCC(c2nnc(Cn3cccn3)n2C)CC1` it is -8.959%; for `O=C(c1ccc2c(c1)CCO2)N1CCN(c2ccc(Cl)cn2)CC1` it is 6.232%.
With `Cc1ccc(C(=O)NC2CCCCNC2=O)c(=O)[nH]1` (stereo unspecified) the figure was -8.505%; with `CC(C)c1noc(CN2CCCC2c2noc(C(C)C)n2)n1` (stereo unspecified), 108.9%; with `O=C(CCc1ccsc1)N1CCC(n2cc(CO)nn2)CC1`, -0.2022%.
The figure for `Cc1cnc(C(=O)N2CCCn3c(nc(CN(C)C)cc3=O)C2)cn1.O=C(O)C(F)(F)F` is -7.099%.
With `CN(C)c1cccc(C(=O)N2CCc3ccc(=O)[nH]c3CC2)c1`, the “Percent Effect” value came out at -3.419%.
The figure for `CCN(C(=O)C1CC1)C(c1cccnc1)c1ccc2c(c1)CCO2` (stereo unspecified) is -9.628%; for `CCc1cnc(NCc2nc(CSC)no2)nc1` it is 19.97%; for `Cc1ccccc1Oc1ncccc1CNS(=O)(=O)N(C)C` it is -17.53%.
Consider `Cc1nc(NC(=O)NCc2nc3cccc(C)c3n2C)oc1C`, for which the “Percent Effect” value was 43.9%.
On to `Cc1ccc(C(=O)N2CCCN(C)c3ccc(F)cc32)o1`, for which the “Percent Effect” value was found to be 112.2%.
With `CN(C)S(=O)(=O)c1cccc(NC(=O)Cc2ccon2)c1` the figure was -6.04%; with `CN(C)CC(C)(O)CNC(=O)Nc1sc2ccccc2c1Cl` (stereo unspecified), 1.378%; with `CC(C)NC(=O)N1CCC2(C1)CN(c1ccsc1)C(=O)CN2C.O=C(O)C(F)(F)F` (stereo unspecified), -13.82%.
The figure for `COc1c(C)cnc(CNC(=O)CCc2nc3ccccc3[nH]2)c1C` is 4.531%.
On to `CCOc1ncccc1CNC(=O)NC1CCOc2ccccc21` (stereo unspecified), for which the “Percent Effect” value stood at 109.6%.
With `COc1ccc(OC)c(-n2cnnc2CCN)c1` the figure was 12.28%.
For `O=C(O)C(F)(F)F.O=S1(=O)NC[C@H]2CCN(Cc3ccccc3)CC[C@H]21`, the “Percent Effect” value is recorded as -3.468%.
With `N#Cc1cc(S(N)(=O)=O)ccc1NC1CCc2c(F)cccc21` (stereo unspecified) the figure was -10.31%.
With `Cc1ccc(Cn2ccc(NS(C)(=O)=O)n2)cc1` the figure was -11.54%.
